Data: PubChem BioAssay AID463173 (ICCB-Longwood Screening Facility, Harvard Medical School, 2010)
Hit rate of the full screen: of about 52,000 compounds, about 1,700 (3.3%) were called active. The sample holds actives, similar compounds and a random draw of the others, so the mix is not that of the screen. Values without a mark were called inactive. No stated cut-off is given here; in the data, active means survival mostly below about 52% (no sharp cut-off); inactive means mostly above about 56%.

Test system: Wild type
Experiment: S. aureus survival, RN4220 and DeltatarO strains – OD600, teichoic acid synthesis inhibitors, primary screen (AID 463173)
Conditions: S. aureus RN4220 wild type/DeltatarO growth, OD600, 18 h, active compounds read low, screened at 18.75 µg/mL (by protocol)

Row | Compound | survival
1 | Cc1cc(C(=O)O)c2c(=O)n(C)c(=O)n(C)c2n1 | 81%
2 | COc1ccc(-c2nc(CSCC(=O)N3CCN(c4ccc(OC)cc4)CC3)c(C)o2)cc1 | 81%
3 | O=C(NCCCN1CCCCC1)c1[nH]c2ccccc2c1Sc1ccc(Cl)cc1 | -1% (active)
4 | CC(C)Nc1nc(C#N)nc(NC(C)C)n1 | 130%
5 | COc1ccc(-n2nnc(-c3nc(-c4cccs4)no3)c2N)cc1OC | 100%
6 | COc1ccc(-c2cc(C(=O)Oc3cccc(C)c3)c3ccccc3n2)cc1 | 3% (active)
7 | Cc1ccc(Cl)cc1N1CCN(S(=O)(=O)c2ccc3c(c2)CC(=O)N3C)CC1 | 113%
8 | Cc1oc(-c2cccc(Cl)c2)nc1CS(=O)(=O)CC(=O)NCc1ccccc1Cl | 75%
9 | O=C(c1ccc(Cl)cc1)n1nc(-c2ccco2)nc1NCc1cccs1 | 87%
10 | COc1ccccc1CNC(=O)Cn1ncc2c3ccccc3n(Cc3ccccc3C)c2c1=O | 85%
11 | Cc1ccc2cccc(NC(=O)c3cccc4ccccc34)c2n1 | -10% (active)
12 | Cc1ccc(-c2nc3cc(C(C)C)ccc3o2)cc1NC(=O)c1cc2ccccc2o1 | 11% (active)
13 | CC(C)c1ccc2occ(CC(=O)Nc3ccccc3Cl)c2c1 | 81%
14 | O=C(COc1ccc(Cl)cc1)NCC(c1ccco1)S(=O)(=O)c1ccc(Cl)cc1 (centres undefined) | 78%
15 | CCCOc1ccc(-c2nc3ccccc3c(=O)o2)cc1 | 70%
16 | COc1cccc(NC(=O)CSc2nc3ccccc3nc2N2CCOCC2)c1 | 67%
17 | Cc1ccc(CNC(=O)C2COc3ccccc3C2)cc1 (centres undefined) | 121%
18 | CCOC(=O)c1ccccc1NC(=O)CCc1nc(-c2ccc(C)cc2)no1 | 27%
19 | O=C(Nc1ccc(F)cc1F)C(Cc1ccccc1)N1Cc2ccccc2C1=O (centres undefined) | -6% (active)
20 | COc1cccc(/C=N/NC(=O)c2cccc(C)c2)c1O | 1% (active)
21 | CCOc1ccc(NC(=O)C(CC)n2c(=O)c(-c3ccccc3NC(C)=O)nc3ccccc32)cc1 (centres undefined) | 64%
22 | CCOC(=O)N1CCc2c(sc3c2c(=O)n(Cc2ccccc2)c(=O)n3CC(=O)Nc2ccc(F)cc2)C1 | 87%
23 | Cc1nc(CC(=O)Nc2ccc(C)c(C)c2)cs1 | 80%
24 | Cc1cccc(-c2nc(SCc3ccc(Br)cc3)n3[nH]c(=O)cc3n2)c1 | 83%
